Assay results as given in PubChem BioAssay AID1619 (SRMLSC, 2009).
Out of some 220,000 compounds screened, about 830 (0.38%) were called active.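 How the source made its calls: active means compound inhibiting the enzyme by more than half at any dose during confirmatory dose-response retesting; inconclusive means strong single-dose inhibitors picked by rank but not retested; inactive means the rest.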 Only a sample is shown. Measured potencies and affinities stand elsewhere.

Biological target: Leucine aminopeptidase (Plasmodium falciparum (isolate 3D7)) (UniProt Q8IL11)
Sequence (Q8IL11 whole entry, looked up): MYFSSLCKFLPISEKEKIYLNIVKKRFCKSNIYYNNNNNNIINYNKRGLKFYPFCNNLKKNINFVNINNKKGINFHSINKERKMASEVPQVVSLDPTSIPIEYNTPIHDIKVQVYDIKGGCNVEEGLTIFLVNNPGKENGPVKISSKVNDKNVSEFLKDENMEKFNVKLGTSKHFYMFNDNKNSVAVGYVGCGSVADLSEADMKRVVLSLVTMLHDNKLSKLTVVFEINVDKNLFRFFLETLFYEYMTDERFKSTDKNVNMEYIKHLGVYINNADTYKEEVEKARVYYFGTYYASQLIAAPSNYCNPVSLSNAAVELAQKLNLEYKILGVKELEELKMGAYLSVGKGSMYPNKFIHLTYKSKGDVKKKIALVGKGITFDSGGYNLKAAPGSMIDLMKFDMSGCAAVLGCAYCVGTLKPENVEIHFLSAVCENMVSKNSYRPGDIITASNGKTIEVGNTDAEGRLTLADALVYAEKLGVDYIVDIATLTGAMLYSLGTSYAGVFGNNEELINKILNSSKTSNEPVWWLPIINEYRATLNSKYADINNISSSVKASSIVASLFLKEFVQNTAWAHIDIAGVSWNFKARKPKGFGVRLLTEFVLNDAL
Assay: P. falciparum M17LAP inhibitors, primary screen, biochemical, fluorogenic H-Leu-NHMec substrate, 1536-well (AID 1619);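 further: plate controls were full reaction with DMSO carrier for no effect and no enzyme background for full effect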
Settings: recombinant M17LAP, H-Leu-NHMec fluorogenic kinetic assay; at 30 µM; stronger effect = higher value

inhibition, inactive:
NC(=O)CC(NC(=O)Cc1ccc(Br)cc1)c1ccc(NCc2ccc(F)c(F)c2)c([N+](=O)[O-])c1 (centres undefined) -2.21%
Cc1noc(NS(=O)(=O)c2ccc(N/C=C/C(=O)c3ccc4c(c3)OCO4)cc2)c1C 36.4%
Cc1noc(NS(=O)(=O)c2ccc(N/C=C/C(=O)c3ccc(F)cc3)cc2)c1C 20.6%
Cc1cc(C)nc(SCC(=O)Nc2ccc(S(=O)(=O)Nc3onc(C)c3C)cc2)n1 -13.9%
Cc1cc(C)c(C(=O)Nc2ccc(S(=O)(=O)Nc3onc(C)c3C)cc2)c(C)c1 -10.6%
Cc1cc(C(=O)Nc2ccc(S(=O)(=O)Nc3onc(C)c3C)cc2)c(C)o1 -21.9%
Cc1noc(NS(=O)(=O)c2ccc(NC(=O)CSc3n[nH]c(-c4ccccc4)n3)cc2)c1C -60.9%
CCSc1cnn(-c2ccccc2)c(=O)c1SCC 9.04%
Cc1ccc(C(=O)O)cc1NC(=O)C1CCCN1S(=O)(=O)c1cccc2nsnc12 (centres undefined) -2.3%
CC(=O)Nc1ccccc1OCC(=O)NC(C)c1ccc(F)cc1 (centres undefined) 7.52%
CCOC(=O)c1oc2ccccc2c1NC(=O)c1ccc(S(=O)(=O)N2CCCC2)cc1 -6.8%
S=c1[nH]nc(-c2cc(-c3ccccc3)n[nH]2)n1/N=C/c1ccc(Cl)cc1 1.35%
O=C(Nc1ccc(Cl)cc1)c1csc(-c2ccccc2)n1 -10.4%
CC(C)OC(=O)/C(C#N)=C/c1cn(C)c2ccccc12 -3.85%
CC(=O)N1CCC2(CC1)C(C#N)=C(N)Oc1n[nH]c(C)c12 8.86%
Cc1ccc(SCc2[nH]nc3c2C2(C(=O)Nc4ccc(F)cc42)C(C#N)=C(N)O3)cc1 (centres undefined) 10.5%
COCc1[nH]nc2c1C1(CCSCC1)C(C#N)=C(N)O2 11.4%
CC(=O)N1CCC2(CC1)C(C#N)=C(N)Oc1n[nH]c(C(F)(F)F)c12 -15.9%
CCCC(=O)Nc1ccc(C(=O)NN2C(=O)c3ccccc3C2=O)cc1 -2.16%
O=C(c1ccccn1)N(Cc1ccco1)C1(C(=O)NC2CCCCC2)CCCCC1 1.03%
CC1CCCCN1CC(=O)Nc1cc(S(=O)(=O)N2CCOCC2)ccc1N1CCCC1 (centres undefined) 4.92%
Cc1ccc(NC(=O)N2CCCCC2)cc1NC(=O)N1CCCCC1 -2.13%
CC1CC(CC(=O)NNc2nc(-c3ccccc3)cs2)C(=O)O1 (centres undefined) 12.5%
CC1(C)CC(CC(=O)NNc2nc(-c3ccccc3)cs2)C(=O)O1 (centres undefined) 12.7%
CC1CC(CC(=O)Nc2nc(-c3ccccc3)cs2)C(=O)O1 (centres undefined) 2.05%
C/C(CC1CC(COCC(C)C)OC1=O)=N\Nc1nc(-c2ccccc2)cs1 (centres undefined) 10.7%
O=C(CN(Cc1ccco1)S(=O)(=O)c1ccccc1)N/N=C/c1ccccc1C(=O)O 38.3%
CCOc1cc(C(=O)OCC(=O)Nc2cc(C)on2)ccc1OCC(C)C -3.97%
Cc1ccccc1NC(=O)Cn1nnc(-c2ccc(N3CCOCC3)cc2)n1 2.77%
COc1ccccc1N(CC(=O)Nc1cc(C)on1)S(=O)(=O)c1ccc(Cl)cc1 -0.47%
NC(=O)[C@@H]1CCCN1Cc1nc(-c2cccs2)no1 -3.71%
CCOC(=O)/C(C#N)=C/N=c1ccc(C)cn1C 12.6%
C=CCN1C=C/C(=C\C=C(C#N)C#N)c2ccccc21 -9.06%
CCOC(=O)/C(C#N)=C\c1ccc(CC)s1 14.8%
CCOC(=O)/C(C#N)=C\N(C)C 5.6%
CCOC(=O)/C(C#N)=C/C=C1/C=CC=CN1C 20%
CCCN1C=CC(=CC=C(C#N)C#N)C=C1 40.8%
CCOC(=O)/C(C#N)=C/C=C1\C=Cc2ccccc2N1CC 1.1%
CCCCCCN1C=CC(=C/C=C(\C#N)C(=O)OCC)C=C1 -2.08%
CCOC(=O)c1nnn(-c2nonc2-n2cccc2)c1CCl 7.36%
COC(=O)CN(c1ccccc1OC)S(=O)(=O)c1ccccc1 -2.64%
Cc1ccc(C)c(NC2=C(Cl)C(=O)OC2OC(C)C)c1 (centres undefined) -15.8%
CC(=O)N1CCC(N(C(=O)Nc2ccc(F)cc2)C2CCCC2)CC1 11%
CC(C)(C)c1ccc(C(=O)c2c[nH]c(C(=O)NCC3CCCO3)c2)cc1 (centres undefined) -3.09%
NC(=O)c1ncc(C(F)(F)F)cc1Oc1cccc(C(F)(F)F)c1 -2.19%
Cc1cc(C)nc(NC(=O)C2c3ccccc3Oc3ccccc32)n1 5.07%
CCN(CC)CCNc1nc(-c2cccs2)c(CC(=O)O)s1 0.71%
CCCc1cc(C(=O)Nc2sc(C)c(CC)c2C#N)no1 3.41%
O=C(Nc1ccc(O)cc1)c1ccc2c(c1)C(=O)N(Cc1ccco1)C2=O 13.2%
O=C(O)c1ccc(COc2ccccc2/C=C2\NC(=O)N(Cc3ccccc3)C2=O)cc1 20.1%
O=C1/C(=C\c2ccco2)SC(=S)N1Cc1ccccc1 21.4%
O=C(Nc1ccc(O)cc1C(=O)O)c1ccc2c(c1)C(=O)N(Cc1ccco1)C2=O -9.39%
O=C(CN1C(=O)S/C(=C\c2ccccc2)C1=O)NNC(=O)c1ccccc1O 9.15%
O=C(CSc1nnc(-c2ccccc2)n1Cc1ccccc1)NNC(=O)c1ccccc1O 10.4%
COC(=O)C1=C(C)N(Cc2ccccc2)C(=O)/C1=C\c1ccco1 23.3%
O=C(NNC(=O)c1ccccc1O)c1ccco1 20.5%
Cc1cccc(C(=O)NCCC(=O)Nc2nc(C)c(Cc3ccc4c(c3)OCO4)s2)c1 -0.81%
CC(C)NC(=S)N1CCN(c2ncccn2)CC1 -3.12%
COc1ccc(C(=O)NC2CCN(C(=S)Nc3ccc(C)cc3)CC2)cc1 3.35%
